Reference: PubChem BioAssay (EPA / NIEHS)
“And” between values parts separate entries of the source, which are not always exact repeats. Equal entries are not always repeated. Inconclusive results are not listed. A structure can be active in one record and inactive in another. The source made the active and inactive calls. The calls were made as follows: active = hit-call score of the fitted dose curve at least 0.9, where 1 is the maximum; inconclusive = response in the unintended direction; inactive = score below 0.9.

assay: ACEA_ER_80hr: ACEA Biosciences xCELLigence Real-Time Cell Analysis on Estrogen Receptor Agonism for Proliferation (AID 2282667); conditions: T47D proliferation, impedance (xCELLigence), 80 h
Procedure: ACEA_ER is a cell-based, single-readout assay that uses T47D, a human breast cell line, with measurements taken at 80 hours after chemical dosing in a 96-well plate, although TO2 (mc0.srcf) used a 384-well plate. Differences in plate size can be ignored given data normalization.ACEA_ER_80hr is one of two assay component(s) measured or calculated from the ACEA_ER assay. It is designed to make measurements of real-time cell-growth kinetics, a form of growth reporter, as detected with electrical impedance signals by Real-Time Cell Electrode Sensor (RT-CES) technology.Data from the assay component ACEA_ER_80hr was analyzed into 1 assay endpoint. This assay endpoint, ACEA_ER_80hr_Positive, was analyzed in the positive analysis fitting direction relative to DMSO as the negative control and baseline of activity. Using a type of growth reporter, measures of the cells for gain-of-signal activity can be used to understand the signaling at the pathway-level as they relate to the gene ESR1. Furthermore, this assay endpoint can be referred to as a primary readout, because this assay has produced multiple assay endpoints where this one serves a signaling function. To generalize the intended target to other relatable targets, this assay endpoint is annotated to the nuclear receptor intended target family, where the subfamily is steroidal.
The xCELLigence system Multi-E-Plate stations were used to measure the time-dependent response to chemicals. Each compound was tested in an eight-point, 1:4 serial dilution series starting at a maximum final concentration of 100 uM. A maximum starting concentration of 0.5% DMSO was present in the 100 uM chemical samples and was diluted along with the test article dilution series. The screen was performed in biological duplicate using two separate, 96-well, E-Plates 96 for each dilution series (n = 2). Positive controls (MG132 and E2) and a negative control (assay media) were tested in quadruplicate on each testing plate. […] Reference compounds were tested with 8 concentrations with 1:5 serial dilutions. All screening was carried out by ACEA Biosciences, Inc. (San Diego, CA). T-47D cells purchased from ATCC were maintained in RPMI1640 media supplemented with 10% characterized fetal bovine serum (FBS). […] Cells were then detached and seeded in E-Plates 96 in assay medium. After overnight monitoring of growth once every hour, compounds were added to […] cells and remained in the medium until the end of the experiment. Cellular responses were then recorded once every 5 min for the first 5 h, and once every hour for an additional 100 h.

Compound	outcome	AC50
COC(=O)c1ccccc1C(=O)O	inactive	
Cc1nn(C)c(Oc2ccccc2)c1C=NOCc1ccc(C(=O)OC(C)(C)C)cc1		0.00439 µM (active)
CCCCOC(=O)[C@@H](C)Oc1ccc(Oc2ccc(C(F)(F)F)cn2)cc1		13.7 µM (active)
CCN(Cc1c(F)cccc1Cl)c1c([N+](=O)[O-])cc(C(F)(F)F)cc1[N+](=O)[O-]		2.12 µM (active)
CCCN(CCC)C(=O)SCC	inactive	
COc1c(Cl)ccc(Cl)c1C(=O)O	inactive	
CCN(CC)C(=O)c1cccc(C)c1	inactive	
CCSC(=O)N(CC(C)C)CC(C)C	inactive	
O=C(c1ccccc1)C1CCCCC1		9.92 µM (active) and 6.21 µM (active) and 50 µM (active)
CC(=O)S[C@@H]1CC2=CC(=O)CC[C@]2(C)[C@H]2CC[C@@]3(C)[C@@H](CC[C@@]34CCC(=O)O4)[C@H]12	inactive	10.7 µM (active) and 174 nM (active)
CCOC(=O)NCCOc1ccc(Oc2ccccc2)cc1	inactive	
CCCOC(=O)c1ccc(C(=O)OCCC)nc1	inactive	
OB(O)O	inactive	
COCCO	inactive	
CC(C)CCCCCCc1ccc(O)cc1		320 nM (active) [middle of 4 runs]
N[C@@H](Cc1cc(I)c(Oc2ccc(O)c(I)c2)c(I)c1)C(=O)O		40 µM (active) and 25 µM (active)

Compound	outcome	AC50
CCOC(=O)C(C)Oc1ccc(Oc2cnc3cc(Cl)ccc3n2)cc1 (configuration not stated)	inactive	
CCOC(=O)c1ccc(O)cc1		11.4 µM (active) [middle of 4 runs]
CCCCN(CCCC)C(=S)S		89.4 µM (active)
C#CCOC(=O)[C@@H](C)Oc1ccc(Oc2ncc(Cl)cc2F)cc1	inactive	
C[C@]12CC[C@@H]3c4ccc(O)cc4C[C@@H](CCCCCCCCCS(=O)CCCC(F)(F)C(F)(F)F)[C@H]3[C@@H]1CC[C@@H]2O (some centres not stated)		6.15 µM (active) and 9.53 µM (active)
CCCN(CCC)c1c([N+](=O)[O-])cc(C(F)(F)F)c(N)c1[N+](=O)[O-]	inactive	
CCCCN(CCC(=O)OCC)C(C)=O	inactive	
C[C@]12C[C@H](O)[C@H]3[C@@H](CCC4=CC(=O)CC[C@@]43C)[C@@H]1CC[C@@H]2C(=O)CO		32.8 nM (active) and 26.6 nM (active) and 102 nM (active)
CC1(C)C(C=C(Cl)Cl)C1C(=O)OCc1cccc(Oc2ccccc2)c1 (configuration not stated)	inactive	
O=C(Nc1ccc([N+](=O)[O-])cc1Cl)c1cc(Cl)ccc1O	inactive	
CCCCC(CC)CN1C(=O)C2C3C=CC(C3)C2C1=O (configuration not stated)	inactive	
O=C(O)c1ccccc1	inactive	
C#C[C@]1(O)CC[C@H]2[C@@H]3CCC4=CC(=O)CC[C@@H]4[C@H]3CC[C@@]21CC		2.58 nM (active) and 3.4 nM (active) and 143 nM (active)
O=C(c1ccc(O)cc1O)c1ccc(O)cc1O		756 nM (active) and 805 nM (active) and 548 nM (active)
CCCCOC(=O)C(C)Oc1ccc(Oc2ccc(C(F)(F)F)cn2)cc1 (configuration not stated)		0.0178 µM (active)
